In ChEMBL document CHEMBL1157539, “Thousands of chemical starting points for antimalarial lead identification” (Nature, 2010):
Values joined by “and” are separate entries in the source; they are usually repeats but may differ in a detail not shown here. Equal entries are not always repeated.

How the values were obtained:
Format in all cases: functional
[1] = tested on: Plasmodium falciparum; experiment: GSK_TCMDC: Inhibition of Plasmodium falciparum 3D7 in whole red blood cells, using parasite LDH activity as an index of growth. Test compounds present at 2uM
[2] = tested on: Plasmodium falciparum; experiment: GSK_TCMDC: Inhibition of Plasmodium falciparum Dd2 in whole red blood cells, using parasite LDH activity as an index of growth. Test compounds present at 2uM
[3] = tested on: HepG2; experiment: GSK_TCMDC: Percent inhibition of human HepG2 cell line. Test compounds present at 10uM.

Cl.N=c1c2c(n(Cc3ccc(Cl)cc3Cl)c3c1CCC3)CCCC2
Inhibition [1]: 94% | Inhibition [2]: 73% | Inhibition [3]: 0%

Cc1[nH]c2ccccc2c1C1=CCN(CCCCC2(C)C(=O)Nc3cccc(F)c32)CC1 (stereo not given)
Inhibition [1]: 95% | Inhibition [2]: 90% | Inhibition [3]: 9%

CC(=O)Nc1ccc(CN2CCC(N(C)c3cc(NC(=O)c4ccc(F)cc4)ccn3)CC2)cc1.O=C(O)C(F)(F)F
Inhibition [1]: 95% | Inhibition [2]: 5% | Inhibition [3]: 0%

O=C(/C=C/c1ccc(Cl)cc1)NC1CCC(CN2CCC(c3c[nH]c4ccccc34)CC2)CC1 (stereo not given)
Inhibition [1]: 99% and 100% | Inhibition [2]: 90% and 67% | Inhibition [3]: 40% and 39%

Cc1ccc(C)c(N2CCN(Cc3ccccc3O)CC2)c1
Inhibition [1]: 100% | Inhibition [2]: 90% | Inhibition [3]: 11%

CC(C)CNCc1ccc(-c2ccc(CN(C(=O)NC3CCCCC3)C3CCN(Cc4ccccc4)CC3)cc2)cc1.O=C(O)C(F)(F)F
Inhibition [1]: 100% | Inhibition [2]: 88% | Inhibition [3]: 39%

O=C(/C=C/c1ccc(Cl)c(Cl)c1)NCCCCCN1C2CCC1CC(c1c[nH]c3ccccc13)C2 (stereo not given)
Inhibition [1]: 98% | Inhibition [2]: 4% | Inhibition [3]: 54%

COCCSc1ccc(CC(C)NCC(O)c2cccc(Cl)c2)cc1.Cl (stereo not given)
Inhibition [1]: 97% | Inhibition [2]: 73% | Inhibition [3]: 2%

COc1ccc(OC)c(CNCC(O)c2cc(C(F)(F)F)cc(C(F)(F)F)c2)c1 (stereo not given)
Inhibition [1]: 92% | Inhibition [2]: 100% | Inhibition [3]: 7%

CN1CC=C(c2c[nH]c3ccc(Br)cc23)CC1
Inhibition [1]: 88% | Inhibition [2]: 80% | Inhibition [3]: 0%

Br.CNCCc1c(O)ccc2ccccc12
Inhibition [1]: 94% | Inhibition [2]: 0% | Inhibition [3]: 6%

CCCCNC(c1ccc(Cl)cc1)C(O)c1ccc(Cl)cc1.Cl (stereo not given)
Inhibition [1]: 99% | Inhibition [2]: 98% | Inhibition [3]: 13%

Cc1ccccc1CNCC(O)c1cccc(C(F)(F)F)c1 (stereo not given)
Inhibition [1]: 99% | Inhibition [2]: 77% | Inhibition [3]: 5%

COC(=O)c1ccc(CC(C)NCC(O)c2cccc(C(F)(F)F)c2)c(OC)c1 (stereo not given)
Inhibition [1]: 100% | Inhibition [2]: 98% | Inhibition [3]: 5%

O=C(CCc1ccco1)NC1CCN(CC2(c3ccc(Cl)cc3)CCC2)CC1
Inhibition [1]: 99% | Inhibition [2]: 67% | Inhibition [3]: 0%

CN1CCC(COC(=O)C(O)(c2ccccc2)c2ccccc2)C1 (stereo not given) [TRICLAZATE]
Inhibition [1]: 98% | Inhibition [2]: 4% | Inhibition [3]: 0%

c1ccc(C(OCCC2CCN(Cc3cccc4cccnc34)CC2)c2ccccc2)cc1
Inhibition [1]: 99% | Inhibition [2]: 99% | Inhibition [3]: 9%

O=C(/C=C/c1ccccc1O)NC1CCC(CN2CCC(c3c[nH]c4ccccc34)CC2)CC1 (stereo not given)
Inhibition [1]: 100% | Inhibition [2]: 45% and 73% | Inhibition [3]: 11% and 22%

O=C(C=Cc1ccccc1O)N1CCC(CN2CCC(c3c[nH]c4ccccc34)CC2)CC1
Inhibition [1]: 98% | Inhibition [2]: 43% | Inhibition [3]: 27%

CNCCCCCCc1ccc(CC(C)NCC(O)c2cccc(Cl)c2)cc1.Cl (stereo not given)
Inhibition [1]: 94% | Inhibition [2]: 76% | Inhibition [3]: 22%

COc1nc(N)ncc1C(=O)NC1CN2CCC1CC2 (stereo not given)
Inhibition [1]: 92% | Inhibition [2]: 0% | Inhibition [3]: 26%

CC[C@H]1CN2CC[C@@H]1C[C@H]2[C@H](O)c1cc(-c2ccc(Cl)c(Cl)c2)nc2ccc(O)cc12
Inhibition [1]: 98% | Inhibition [2]: 99% | Inhibition [3]: 0%

COc1ccc(C(=O)C2CC2CN2CC=C(c3c[nH]c4cccc(Br)c34)CC2)cc1.O=C(O)C(F)(F)F (stereo not given)
Inhibition [1]: 88% | Inhibition [2]: 67% | Inhibition [3]: 32%

COc1cccc(O)c1CNCC(O)c1cccc(C(F)(F)F)c1 (stereo not given)
Inhibition [1]: 98% | Inhibition [2]: 96% | Inhibition [3]: 31%

COc1ccc(C(=O)C2CC2CN2CC=C(c3c(C)[nH]c4ccccc34)CC2)cc1 (stereo not given)
Inhibition [1]: 96% | Inhibition [2]: 94% | Inhibition [3]: 16%

CC(=O)C1(c2ccccc2)CCN(CCC2(c3ccc(Cl)c(Cl)c3)CN(C(=O)Nc3cccc(C(F)(F)F)c3)CCO2)CC1 (stereo not given)
Inhibition [1]: 95% | Inhibition [2]: 66% | Inhibition [3]: 24%

Cl.O=C(/C=C/c1ccc(Cl)c(Cl)c1)NC1C2CCC1CC(CN1CCC(c3c[nH]c4ccccc34)CC1)C2 (stereo not given)
Inhibition [1]: 100% | Inhibition [2]: 100% | Inhibition [3]: 31%

N#Cc1ccc(N(CCCO)Cc2ccccc2C(F)(F)F)cc1C(F)(F)F
Inhibition [1]: 91% | Inhibition [2]: 23% | Inhibition [3]: 7%

O=C(C=Cc1ccc(F)c(Br)c1)NC1CCC(CN2CCC(c3c[nH]c4ccccc34)CC2)CC1 (stereo not given)
Inhibition [1]: 100% | Inhibition [2]: 67% and 50% | Inhibition [3]: 28% and 39%

O=P(O)(O)Oc1c(Br)cc(Br)cc1-c1cc(Br)cc(Br)c1O [BROMOFENOFOS]
Inhibition [1]: 97% | Inhibition [2]: 0% | Inhibition [3]: 10%

C/C=C1\CN2CC[C@H]1C[C@H]2[C@H](O)c1ccnc2ccc(OC)cc12.O=S(=O)(O)O
Inhibition [1]: 99% | Inhibition [2]: 61% | Inhibition [3]: 0%

Cc1cc(C)c(CC(C)NCC(O)c2cccc(C(F)(F)F)c2)c(C)c1.Cl (stereo not given)
Inhibition [1]: 100% | Inhibition [2]: 99% | Inhibition [3]: 0%

CC(=O)C1(c2ccccc2)CCN(CCC2(c3ccc(Cl)c(Cl)c3)CN(C(=O)Nc3cc(F)cc(F)c3)CCO2)CC1 (stereo not given)
Inhibition [1]: 86% | Inhibition [2]: 20% | Inhibition [3]: 2%

Cl.O=C(c1cc(C(F)(F)F)cc(C(F)(F)F)c1)N1CCC(CCN2CCC3(CC2)C(=O)NCN3c2ccccc2)CC1Cc1ccc(Cl)c(Cl)c1 (stereo not given)
Inhibition [1]: 100% | Inhibition [2]: 77% | Inhibition [3]: 19%

Br.CC[C@H]1CN2CC[C@H]1C[C@H]2[C@H](O)c1ccnc2ccc(C#N)cc12
Inhibition [1]: 100% | Inhibition [2]: 55% | Inhibition [3]: 0%

CN(C)c1cccc(NC(=O)NC2N=C(c3ccccc3)c3ccccc3N(CC(=O)N(C)c3ccccc3)C2=O)c1 (stereo not given)
Inhibition [1]: 99% | Inhibition [2]: 80% | Inhibition [3]: 1%

COC(C(=O)OCCC1CCCN1C)(c1ccccc1)C1CCCCC1 (stereo not given)
Inhibition [1]: 100% | Inhibition [2]: 5% | Inhibition [3]: 3%

Cn1nc(C(F)(F)F)cc1-c1ccc(C(=O)NC2CCC(CN3CCC(c4c[nH]c5ccccc45)CC3)CC2)s1 (stereo not given)
Inhibition [1]: 100% | Inhibition [2]: 97% | Inhibition [3]: 45%

CC(Cc1ccc(OCCOc2ccccc2)cc1)NCC(O)c1cccc(C(F)(F)F)c1 (stereo not given)
Inhibition [1]: 91% | Inhibition [2]: 76% | Inhibition [3]: 16%

O=C(/C=C/c1ccc(Cl)c(Cl)c1)NC1CCC(CN2CCC(c3c[nH]c4ccccc34)C(O)C2)CC1 (stereo not given)
Inhibition [1]: 100% | Inhibition [2]: 87% | Inhibition [3]: 30%

Oc1ccc(CN2CCN(CCOC(c3ccc(F)cc3)c3ccc(F)cc3)CC2)cc1Cl
Inhibition [1]: 96% | Inhibition [2]: 87% | Inhibition [3]: 19%

COc1cccc(C(=O)C2CC2CN2CC=C(c3c(C)[nH]c4ccccc34)CC2)c1 (stereo not given)
Inhibition [1]: 92% | Inhibition [2]: 87% | Inhibition [3]: 13%

Cc1ccc(/C=C/C(=O)NC2CCC(CN3CCC(c4c[nH]c5ccccc45)CC3)CC2)cc1 (stereo not given)
Inhibition [1]: 100% | Inhibition [2]: 66% and 69% | Inhibition [3]: 32% and 41%

Cc1[nH]c2ccc(O)cc2c1C1CCN(CC2CCN(C(=O)/C=C/c3ccc(Cl)c(Cl)c3)CC2)CC1
Inhibition [1]: 99% | Inhibition [2]: 99% | Inhibition [3]: 23%

O=C(Cc1cc(=O)oc2cc(O)ccc12)N1CCC(CN2CCC(c3c[nH]c4ccccc34)CC2)CC1
Inhibition [1]: 94% | Inhibition [2]: 0% | Inhibition [3]: 1%

CCC1(C)CC(CCNCc2ccccc2O)(c2ccc(F)cc2)CCO1 (stereo not given)
Inhibition [1]: 98% | Inhibition [2]: 32% | Inhibition [3]: 20%

Cc1ccc(C(=O)Nc2ccnc(N(C)C3CCN(Cc4cccc(O)c4)CC3)c2)cn1.O=C(O)C(F)(F)F
Inhibition [1]: 90% | Inhibition [2]: 1% | Inhibition [3]: 0%

CC[C@H]1CN2CC[C@@H]1C[C@H]2[C@H](O)c1cc(N2CCC(O)(c3ccc(Cl)cc3)CC2)nc2ccc(OC)cc12
Inhibition [1]: 100% | Inhibition [2]: 98% | Inhibition [3]: 21%

O=C1c2ccccc2CCC1CCN1CC=C(c2c[nH]c3ccccc23)CC1 (stereo not given)
Inhibition [1]: 89% | Inhibition [2]: 83% | Inhibition [3]: 5%

CC1=CC(=O)[C@@H](O)[C@]2(C)[C@H]3[C@@]4(O)OC[C@@]35[C@@H](C[C@@H]12)OC(=O)C[C@H]5[C@@H](C)[C@H]4O [CHAPARRINONE]
Inhibition [1]: 99% | Inhibition [2]: 98% | Inhibition [3]: 38%

O=C(/C=C/c1cccc(F)c1)NC1CCC(CN2CCC(c3c[nH]c4ccccc34)CC2)CC1 (stereo not given)
Inhibition [1]: 99% and 98% | Inhibition [2]: 28% and 31% | Inhibition [3]: 39% and 35%

CC[C@H]1CN2CC[C@H]1C[C@@H]2[C@@H](O)c1ccnc2ccc(OC)cc12.Cl
Inhibition [1]: 100% | Inhibition [2]: 95% | Inhibition [3]: 0%

CC(C)NC(=O)Cn1cc(C2CCN(CC3CCN(C(=O)/C=C/c4ccc(Cl)c(Cl)c4)CC3)CC2)c2ccccc21.O=C(O)C(F)(F)F
Inhibition [1]: 97% | Inhibition [2]: 55% | Inhibition [3]: 31%

COc1cccc(/C=C/C(=O)NC2CCC(CN3CCC(c4c[nH]c5ccccc45)CC3)CC2)c1 (stereo not given)
Inhibition [1]: 100% and 94% | Inhibition [2]: 26% and 38% | Inhibition [3]: 30% and 19%

c1ccc(C(OCCC2CCN(Cc3cccnc3)CC2)c2ccccc2)cc1
Inhibition [1]: 99% | Inhibition [2]: 98% | Inhibition [3]: 12%

O=C(CSc1ccc(Cl)cc1)NC1CCC(CN2CCC(c3c[nH]c4ccccc34)CC2)CC1 (stereo not given)
Inhibition [1]: 95% | Inhibition [2]: 21% | Inhibition [3]: 41%

CC(Cc1ccc(C(C)(C)C)cc1)NCC(O)c1ccccc1.Cl (stereo not given)
Inhibition [1]: 94% | Inhibition [2]: 89% | Inhibition [3]: 5%

CC(=O)Nc1ccc2[nH]cc(C3CCN(CC4CCN(C(=O)/C=C/c5ccc(Cl)c(Cl)c5)CC4)CC3)c2c1
Inhibition [1]: 96% | Inhibition [2]: 41% | Inhibition [3]: 10%

Cl.OC(CNC1CCCCCC1)c1ccc(Cl)c(Cl)c1 (stereo not given)
Inhibition [1]: 99% | Inhibition [2]: 98% | Inhibition [3]: 0%

CCOc1ccc(CN(CCc2ccc3c(c2)OCO3)Cc2cc(OC)ccc2O)cc1.O=C(O)C(=O)O
Inhibition [1]: 96% | Inhibition [2]: 88% | Inhibition [3]: 3%
